Consider 5 compounds from the supplement of paper PMC6897291.

Counter-ions that a name gives are not always drawn.

This test concerns RIVA. In words: growth inhibition by drug alone (1 - RLU/untreated control) (fraction); higher = stronger inhibition. The settings on record: 177Lu-lilotomab satetraxetan 0 ug/ml. As for the experimental part: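 RIVA (RI-1) ABC-DLBCL cells were pretreated or not for 18 h with 0.5 ug/ml 177Lu-lilotomab satetraxetan (600 MBq/mg), washed and seeded (3000 cells/well) on 384-well plates pre-printed with the Selleck Cambridge Cancer Compound library. Viability was read by RealTime-Glo luminescence on days 3-6 after seeding. Effect = 1 - RLU/mean RLU of the 48 untreated no-drug control wells per plate; Bliss score = (M-E)/(1-Fa).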

As to `C=CC(=O)N1CCC[C@@H](n2nc(-c3ccc(Oc4ccccc4)cc3)c3c(N)ncnc32)C1`, the “growth inhibition by drug alone” value was 0.676 (10 nM, time (day): 3); 0.716 (10 nM, time (day): 4); 0.705 (10 nM, time (day): 5); 0.642 (10 nM, time (day): 6); 0.897 (100 nM, time (day): 3); 0.908 (100 nM, time (day): 4). Further, the “growth inhibition by drug alone” value runs as follows: (100 nM, time (day): 5) 0.915; (100 nM, time (day): 6) 0.923.

In the case of `CC(C)C[C@H](NC(=O)[C@H](Cc1ccccc1)NC(=O)c1cnccn1)B(O)O` [Bortezomib (Velcade)], the “growth inhibition by drug alone” value (10 nM, time (day): 3) was 0.923; the “growth inhibition by drug alone” value (10 nM, time (day): 4) is 0.946; the “growth inhibition by drug alone” value (10 nM, time (day): 5) worked out at 0.958; the “growth inhibition by drug alone” value (10 nM, time (day): 6) was determined as 0.96; the “growth inhibition by drug alone” value (100 nM, time (day): 3) was 0.978; the “growth inhibition by drug alone” value (100 nM, time (day): 4) turned out to be 0.978. The “growth inhibition by drug alone” value reads like this: (100 nM, time (day): 5) 0.978; (100 nM, time (day): 6) 0.976.

On to `C[C@]1(c2nc3c(C(N)=O)cccc3[nH]2)CCCN1` [ABT-888 (Veliparib)], for which the “growth inhibition by drug alone” value was -0.145 (10 nM, time (day): 3); -0.176 (10 nM, time (day): 4); -0.216 (10 nM, time (day): 5); -0.314 (10 nM, time (day): 6); -0.198 (100 nM, time (day): 3); -0.238 (100 nM, time (day): 4). Also, the “growth inhibition by drug alone” value (100 nM, time (day): 5) is -0.247 and the “growth inhibition by drug alone” value (100 nM, time (day): 6) was -0.287.

On to `O=C(O)c1ccc2c(c1)nc(Nc1cccc(Cl)c1)c1ccncc12` [cx-4945 (Silmitasertib)], for which the “growth inhibition by drug alone” value reads like this: (10 nM, time (day): 3) -0.142; (10 nM, time (day): 4) -0.128; (10 nM, time (day): 5) -0.161; (10 nM, time (day): 6) -0.291; (100 nM, time (day): 3) 0.0492; (100 nM, time (day): 4) -0.00845. In addition, the “growth inhibition by drug alone” value was -0.0374 (100 nM, time (day): 5) and -0.111 (100 nM, time (day): 6).

For `CN1CC[C@H](c2c(O)cc(O)c3c(=O)cc(-c4ccccc4Cl)oc23)[C@H](O)C1` [Flavopiridol hydrochloride], the “growth inhibition by drug alone” value (10 nM, time (day): 3) is -0.111; the “growth inhibition by drug alone” value (10 nM, time (day): 4) is -0.116; the “growth inhibition by drug alone” value (10 nM, time (day): 5) was -0.189; the “growth inhibition by drug alone” value (10 nM, time (day): 6) was -0.255; the “growth inhibition by drug alone” value (100 nM, time (day): 3) turned out to be 0.504; the “growth inhibition by drug alone” value (100 nM, time (day): 4) was determined as 0.533. The “growth inhibition by drug alone” value by setting is: (100 nM, time (day): 5) 0.499; (100 nM, time (day): 6) 0.385.
